About 520 (0.27%) of roughly 190,000 compounds were called active. Inconclusive results (about 2%) are left out. The sample holds actives, similar compounds and a random draw of the others, so the mix is not that of the screen. Unmarked numbers belong to inactive results.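 Rule for the calls: active = GTP binding activity at least 20 points away from the 100% control level, either lower or higher; inconclusive = compound flagged as likely green fluorescent, judged across all proteins; inactive = the rest.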
Molecular target: Ras-related C3 botulinum toxin substrate 1 (Homo sapiens) (UniProt P63000)
Test: wildtype Rac1 GTP binding modulators, primary screen, biochemical, GST-Rac1 beads, flow cytometry, multiplex (AID 757)
Conditions: fluorescent GTP binding, at 10 µM, actives lie on both sides, 0 = cold GTP competed, 100 = untreated

SMILES | GTP binding activity (% of control)
COC(=O)CC1=NN(c2ccccc2)C(=O)C1 | 101%
COc1ncnc2sc3c(c12)CCCC3 | 104%
CCn1c(CSc2nc(C)cc(C)n2)nnc1SCC(N)=O | 95%
COC(=O)c1cc2nc(-c3ccccc3)cc(C(F)(F)F)n2n1 | 99%
CS(=O)(=O)N(CC(=O)N1CCCC1)Cc1ccccc1 | 106%
CC(=O)NC(Cc1ccc(F)c(F)c1)C(=O)NC1CCN(C(=O)c2ccc(C)cc2)CC1 (centres undefined) | 103%
O=C(NC1CCCCC1)C1CCCN(S(=O)(=O)c2ccc(Br)s2)C1 (centres undefined) | 100%
S=c1[nH]nc(/C=C/c2ccccc2)o1 | 93%
CCn1ccnc1CN(C)Cc1nc(-c2ccc3c(c2)OCO3)no1 | 99%
COc1ccc(NC(=O)c2c(SC)nsc2SC)cc1 | 110%
CC(C)(C)NC(=O)NC(=O)COC(=O)Cc1ccc(Cl)cc1Cl | 101%
Oc1ccccc1N1CCN(C(=S)NCc2ccccc2)CC1 | 103%
O=C(CSc1nn(-c2ccc(F)cc2)c(=S)s1)NC1CCS(=O)(=O)C1 (centres undefined) | 104%
CC1(C)CN=C(N2CCN(c3ncnc4sc5c(c34)CCCC5)CC2)S1 | 99%
OCCC1CN(Cc2ccc(Oc3ncccn3)cc2)CCN1CCc1ccccc1 (centres undefined) | 98%
CN(CCN1CCOCC1)Cc1nc(-c2ccc3c(c2)OCO3)no1 | 98%
Cc1ccc(SC(CC(=O)c2ccc(C(C)(C)C)cc2)C(=O)O)cc1 (centres undefined) | 79% (active)
Nc1[nH]c(=S)nc2nc(-c3ccccc3)c(-c3ccccc3)nc12 | 79% (active)
Cc1cccc(NC(=O)CSc2nc3[nH]ncc3c(=O)[nH]2)c1 | 97%
COc1ccc(/C=N/Nc2ncnc3sc4c(c23)CCCC4)cc1O | 77% (active)
CC1=C(C(=O)N(C)C)C(c2ccccc2OC(F)F)NC(=O)N1 (centres undefined) | 101%
COc1cccc(CN(C)CC(=O)NCc2ccccc2Cl)c1OC | 98%

SMILES | GTP binding activity (% of control)
CNc1[nH]ncc1[N+](=O)[O-] | 95%
O=C(O)CC(SCC(=O)Nc1ccc(Br)cc1)C(=O)O (centres undefined) | 96%
Cc1nn(CC(=O)Nc2ccc3c(c2)OCO3)c(C)c1[N+](=O)[O-] | 100%
COc1ccc(C)cc1-n1nnnc1SCc1nc2ccccc2c(=O)[nH]1 | 98%
CC1CCC2(CC1)NC(=O)N(Cc1nnc(-c3cccs3)o1)C2=O (centres undefined) | 94%
O=C(Nc1ccccc1)N1CCN(C(=O)Nc2ccccc2)CC1 | 94%
CN(C)CCN=c1cc(-c2ccccc2)oc2ccc(Cl)cc12 | 102%
Cc1c(CN2CCCCC2)c(O)n(CCO)c(=O)c1C#N | 94%
CCN(CCCNC(=O)CCn1c(=O)[nH]c2ccsc2c1=O)c1ccccc1 | 99%
O=C(N1CCCCC1)N1CCN(C(=O)N2CCCCC2)CC1 | 98%
Cc1cc(OCCCN2CCN(Cc3ccccc3)CC2)ccc1[N+](=O)[O-] | 85%
Cc1noc(C)c1CCC(=O)O | 97%
Cc1cc(C)cc(C(=O)NCC(=O)OCC(=O)N2CCCCC2)c1 | 99%
O=C(NNC(=S)Nc1ccccc1)c1cccc(S(=O)(=O)N2CCOCC2)c1 | 96%
CC1(C)OC(=O)C(=CNC(CO)C(=O)O)C(=O)O1 (centres undefined) | 100%
CCOc1ccc(CN2CCN(Cc3ccon3)CC2CCO)cc1 (centres undefined) | 99%
CCCCCc1nnc(NC(=O)c2ccc(=O)n(C)n2)s1 | 101%
Cc1cccc(NC(=S)N2CCC(O)CC2)c1C | 100%
Cc1nc(-c2ccccc2)sc1C(=O)/C=C/N(C)C | 96%
CCOC(=O)c1sc(NC(=O)c2cc(S(=O)(=O)N3CCOCC3)ccc2C)nc1C | 102%
Cc1nc2ccc(NC(=S)N3CCC(C)CC3)cc2nc1C | 100%
COc1ccc2ccccc2c1CNc1nnnn1C | 93%

SMILES | GTP binding activity (% of control)
CCN(CC(=O)NCc1cccs1)C(=O)c1ccccc1F | 98%
CCn1cc(C(=O)Nc2cc(C)ccc2C)c(=O)c2ccc(C)nc21 | 100%
c1ccc(-c2nnc(N3CCOCC3)c3ccccc23)cc1 | 97%
Cc1ccc(NC(=O)CSc2nnc(CNC(=O)c3ccccc3F)o2)cc1 | 92%
O=C(NCCCN1CCOCC1)c1ccc(N2CCCC2)c([N+](=O)[O-])c1 | 99%
O=C(/C=C/c1ccc(Cl)cc1Cl)c1cccnc1 | 92%
O=C1c2oc3ccc(Br)cc3c(=O)c2C(c2cccc(F)c2)N1CCO (centres undefined) | 123% [activator] (active)
CN(CC(=O)N1CCN(c2ccccc2)CC1)S(=O)(=O)c1cccs1 | 101%
COc1ccc(S(=O)(=O)N2CCOCC2)cc1NC(=O)CSc1ncnc2ccccc12 | 93%
COc1ccc(NC(=O)c2cc3nc(-c4ccccc4)cc(C)n3n2)cc1OC | 78% (active)
Cc1cnc(C(=O)N2CCCC(C(=O)c3ccc(C(F)(F)F)cc3)C2)cn1 (centres undefined) | 100%
O=C(CC1CCCCC1)NCc1ccc(F)cc1 | 100%
C/C(=N\OC(=O)c1ccccc1)c1c(C)nc2cc(C)ccn12 | 85%
COc1c(F)c(F)c(C(=O)O)c(Nc2ccccc2C)c1F | 101%
CCc1ccccc1NC(=O)CN(c1ccc(OC)cc1OC)S(=O)(=O)c1ccccc1[N+](=O)[O-] | 100%
Cc1ccc2c(=O)oc(N(C)C)nc2c1 | 94%
COc1ccc(CC(NC(C)=O)C(=O)NC2CCN(C(=O)C3CC3)CC2)cc1OC (centres undefined) | 101%
CCc1nc(C)cn1S(=O)(=O)c1cc([N+](=O)[O-])ccc1Cl | 96%
O=C(/C=C/c1ccc(Cl)c([N+](=O)[O-])c1)c1cccnc1 | 78% (active)
CN1CCN(C(=O)CCc2ncc(C(F)(F)F)cc2Cl)CC1 | 96%

Source: PubChem BioAssay AID757 (NMMLSC, 2007)
